In all, about 360,000 compounds went through this assay and about 8,200 (2.3%) were called active. This is one part of a sample in which actives are shown more often than they occur. Unmarked numbers belong to inactive results. No stated cut-off is given here; in the data, active means inhibition above about 27%; inactive means the rest.

The assay deals with Fructose-bisphosphate aldolase (Mycobacterium tuberculosis (strain ATCC 25618 / H37Rv)) (UniProt P9WQA3). As to the kind of experiment: M. tuberculosis aldolase activity blockers – biochemical, fluorescence, strain H37Rv, primary screen (AID 588726).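 Further: 0% = vehicle and 100% = reference inhibitor.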 The following applies: purified M. tuberculosis FBA, fluorescence read-out, at 1 µM, active compounds read high.
Chain of Fructose-bisphosphate aldolase (Mycobacterium tuberculosis (strain ATCC 25618 / H37Rv)) (P9WQA3 whole entry, looked up): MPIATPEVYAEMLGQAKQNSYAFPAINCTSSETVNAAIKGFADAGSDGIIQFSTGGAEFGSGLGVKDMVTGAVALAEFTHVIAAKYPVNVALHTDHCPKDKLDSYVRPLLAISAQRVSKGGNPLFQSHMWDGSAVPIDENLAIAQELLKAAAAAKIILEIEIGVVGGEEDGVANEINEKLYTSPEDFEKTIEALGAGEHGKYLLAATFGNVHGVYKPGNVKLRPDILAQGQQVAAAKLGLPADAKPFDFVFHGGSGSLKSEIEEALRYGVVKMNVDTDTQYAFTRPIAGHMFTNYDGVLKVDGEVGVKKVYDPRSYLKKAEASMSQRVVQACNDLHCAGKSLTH
Usually inhibition stands for the drop in the measured response relative to a control, in per cent. In the case of `C=CCn1cc(C(=O)NCc2ccc(Cl)cc2)c(=O)c2cc(S(=O)(=O)N(CC)CC)ccc21`, the inhibition is 3.32%.
For `Cn1c(=O)c(C(=O)Nc2ncccn2)c(O)c2ccccc21`, the inhibition was 7.7%.
On to `Cc1ccc(C(C(=O)NC2CCCCC2)N(C(=O)c2csnn2)C2CC2)o1` (centres undefined), for which the inhibition is 1.93%.
With `COc1ccc(NC(=O)N2CCC3(CC2)OCCO3)c(OC)c1`, the inhibition is -0.76%.
`C=CCOc1ccc(/C=C/C(=O)OCC(=O)NCC2CCCO2)cc1` (centres undefined): the inhibition is 1.08%.
As for `O=C(c1cccc(N2CCCC2=O)c1)N1CCOCC1`, the inhibition was -17.6%.
On to `COc1cccc(NC(=O)CN(C)CC(=O)Nc2ccc3c(c2)CCC3)c1`, for which the inhibition is 55.8% (active).
For `O=C1CCc2cc(S(=O)(=O)Nc3ccc(C(F)(F)F)cc3)cc3c2N1CC3`, the inhibition is 6.49%.
For `O=C1NC(c2cc3c(cc2Cl)OCO3)Oc2ccccc21` (centres undefined) the value was 0.96%; for `Cc1cc(Nc2cc(N3CCN(C)CC3)nc(Sc3ccc(NC(=O)C4CC4)cc3)n2)n[nH]1`, 0.5%.
Turning to `O=S1(=O)CC/C(=N\Nc2ccc(F)cc2)c2ccsc21`, the inhibition was 0.47%.
As to `O=P(O)(CP(=O)(c1ccccc1)c1ccccc1)c1ccccc1O`, the inhibition was -1.86%.
For the molecule `Cc1ccc2c(NC(=O)C3CC3)cccc2n1`, the inhibition was 3.11%.
For `COc1ccc(C(CNC(=O)CSc2ccccc2)N2CCOCC2)cc1` (centres undefined), the inhibition is 2.08%.
`Cc1nc2nc(COc3ccccc3)[nH]n2c(=O)c1Cc1ccccc1`: the inhibition was 1.84%.
For `O=C1OCCN1C(=O)[C@H]1[C@H](c2ccc(Cl)cc2)C(c2cccc(Cl)c2)=NN1c1ccc(Br)cc1`, the inhibition is 57.4% (active).
For `Cc1nc(NNC(=O)c2ccccc2)cc(-c2ccccc2)n1` the value was 1.26%; for `COC(=O)NNC(=O)C1CCC(C)CC1` (centres undefined), 1.9%.
As to `COc1ccc(/C=N/NC(=O)C(C)N(c2ccc(OC)cc2)S(C)(=O)=O)cc1` (centres undefined), the inhibition was -1.16%.
Take `C=CCSc1nnc2c(n1)-c1cccc3cccc-2c13`: the inhibition was -1.23%.
As to `Cn1c(=O)c2cc(NC(=O)NCCc3cccs3)ccc2n1Cc1cccc(C(F)(F)F)c1`, the inhibition is 141% (active).
Take `N#Cc1cnn2cc(CCN3CCOCC3)c(-c3ccc(F)cc3)nc12`: the inhibition was 15.8%.
As to `COc1ccc(N)c(C)c1`, the inhibition is 1.98%.
As for `Cc1ccc(NC(=O)CN(C)C(=O)c2ccc(Br)o2)cc1`, the inhibition is 0.61%.
For the molecule `CC1=CC2=NC(=O)CC(C)(C(=O)N(CC(=O)NC(C)(C)C)Cc3ccccc3)N2C=C1` (centres undefined), the inhibition was 39.1% (active).
For `Cc1cc(C(=O)NNC(=O)c2cccc(S(=O)(=O)N3CCOCC3)c2)c2ccccc2n1` the value was -2.38%; for `C#CCCOC(=O)N1C2=NC(C(=O)OC)=C(C(=O)OC)[C@@H]3N(C)c4ccc(OC)cc4[C@]23C[C@H]1C(=O)OC`, 5.83%; for `CC1=C(C(=O)N(C(C)C)C(C)C)CC(CC(=O)NCCCCc2ccccc2)C(=O)N1CCC1=CCCCC1` (centres undefined), -1.08%.
Regarding `COc1ccc(NC(=O)N2CCC(Cc3ccccc3)CC2)cc1`, the inhibition was 53.4% (active).
Take `O=[N+]([O-])c1cccc(/C=N/Nc2ncc(Br)cn2)c1`: the inhibition was 144% (active).
As for `O=C1C2C3C=CC(C3)C2C(=O)N1c1ccc(S(=O)(=O)Nc2nccs2)cc1` (centres undefined), the inhibition is -2.35%.
Consider `Cc1cc(C(=O)OCC(=O)Nc2ccc(F)c(F)c2)c(C)o1`, for which the inhibition was 0.1%.
`COCCCNC(=O)c1ccc(-c2c(C)noc2C)c2ccoc12`: the inhibition is 1.17%.
Turning to `CCC(C)N(C(=O)Cn1nc(C)c([N+](=O)[O-])c1C)C1CCS(=O)(=O)C1` (centres undefined), the inhibition is 1.23%.
Regarding `COCCCNC(=S)NCCNc1nc2cc(C)c(C)cc2cc1C#N`, the inhibition was 27.3% (active).
Turning to `COc1ccc(-c2cc(C)nc3nc(N)nn23)cc1`, the inhibition was 124% (active).
In the case of `CCOC(=O)c1ccn(-c2nc(-c3ccco3)cc(C(F)(F)F)n2)n1`, the inhibition was 10.6%.
As for `Cc1nn(-c2ccccc2)c2c1C(c1cccc([N+](=O)[O-])c1)N(c1ccccc1)C(=O)N2` (centres undefined), the inhibition was -3.95%.
As to `COc1cc(/C=C/C(=O)O)cc(S(=O)(=O)Nc2ccccc2C(=O)NCCc2ccccc2)c1OC`, the inhibition was 0.65%.
Consider `O=C(NCCCn1ccnc1)C1CCCN(S(=O)(=O)c2cc(Cl)ccc2Cl)C1` (centres undefined), for which the inhibition is -0.78%.
For `COc1cc2c(cc1O)C(SC)=NC(C)(C)C2` the value was 0.86%; for `c1ccc2c(NC3C4CC5CC(C4)CC3C5)nc(N3CCOCC3)nc2c1` (centres undefined), 37.7% (active).
Regarding `COc1ccc(CCNC(=O)COc2cc(C)cc3oc(=O)c(C)c(C)c23)cc1OC`, the inhibition is 2.14%.
In the case of `CN1CCC[C@@H]1CCO[C@](C)(c1ccccc1)c1ccc(Cl)cc1`, the inhibition is -4.31%.
For the molecule `N#CCCN1CCN(S(=O)(=O)c2ccc(S(=O)(=O)NC3CC3)cc2)CC1`, the inhibition was -0.2%.
As to `O=c1onc(-c2cccs2)n1Cc1ccccc1`, the inhibition was 1.37%.
For the molecule `COc1ccc2oc(N)nc2c1`, the inhibition is 0.46%.
With `CCOc1ccc(C(=O)NC(=S)Nc2ccc(N3CCOCC3)c(Cl)c2)cc1[N+](=O)[O-]`, the inhibition was 11%.
Regarding `CCOC(=O)c1c(C)oc2cc(Sc3ccccc3)c(O)c(O)c12`, the inhibition is -6.47%.
For the molecule `COc1ccc(-c2c(-c3cc(OC)cc(OC)c3)n(C)c3ccc(-c4ccn[nH]4)cc23)cc1`, the inhibition is 41.1% (active).
For `Cc1ccc(NC(=O)Cc2nc(COC(=O)C(C)NS(=O)(=O)c3ccc(C)cc3)cs2)cc1` (centres undefined) the value was 3.71%.
As for `CC1CCCN(C(=O)c2cc(-c3ccco3)nc3ccccc23)C1` (centres undefined), the inhibition is 114% (active).
On to `O=C(CSc1nc2c(cnn2-c2ccc(F)cc2)c(=O)[nH]1)N1CCCCCC1`, for which the inhibition is 2.6%.
Regarding `CCS(=O)(=O)Nc1ccc(C2=NN(C(C)=O)C(c3cccs3)C2)cc1` (centres undefined), the inhibition was 591% [above what the read-out allows, likely interference] (active).
For `CCCN(C(=O)CSc1nnc(N)s1)c1c(N)n(Cc2ccccc2)c(=O)[nH]c1=O` the value was 48.3% (active); for `O=C(Cc1coc2ccc3ccccc3c12)NCc1cccs1`, 0.72%; for `O=C(NCc1ccc(F)cc1)c1cc(C2CCCCN2C(=O)C2CCCCC2)on1` (centres undefined), -0.56%.
In the case of `CCOCCCNc1c(CC)c(C)c(C#N)c2nc3ccccc3n12`, the inhibition was 4.3%.
As for `CCOc1ccc(S(=O)(=O)NCCSc2ccccc2)cc1`, the inhibition is 1.75%.
In the case of `C/C(=N/NC(=O)CN1CCN(S(=O)(=O)c2ccc(Br)cc2)CC1)c1ccncc1`, the inhibition is -1.72%.
For `O=C1c2ccccc2-c2ccccc2NC1O` (centres undefined) the value was -1.24%; for `C1=C(N2CCOCC2)/C(=C/c2nc3ccccc3[nH]2)CC1`, 14.8%; for `OC[C@@H]1CN(Cc2cccs2)C[C@H](n2cnc3c(NC4CCCC4)ncnc32)O1`, -0.13%.
For `O=C(Cc1ccc(Br)cc1)NCCN1CCOCC1` the value was 1.41%; for `CCc1nc2c(OCCOc3ccccc3)cccn2c1N(C)C(=O)c1ccc(OC)cc1`, 1.06%.
For `CCOC(=O)N1CCN(C(=O)c2cc3c(ccc4ccccc43)oc2=O)CC1` the value was 48.8% (active); for `O=C(COC(=O)c1ncc(Cl)c(Cl)c1Cl)NCc1ccccc1`, 3.15%; for `CC1C(C)N(C(=O)CCl)c2ccccc2N1C(=O)CCl` (centres undefined), -0.21%.
In the case of `CC(C)N1C(=S)SC(C)(C)C1n1oc(=O)n(-c2ccc(Cl)c(Cl)c2)c1=O` (centres undefined), the inhibition is 1.39%.
For `O=C(N/N=C/c1cccc([N+](=O)[O-])c1)C1CC(=O)N(c2ccc(Br)cc2)C1` (centres undefined) the value was 2.78%; for `CCOC(=O)c1c(N)n(CCN2CCOCC2)c2nc3ccccc3nc12`, 113% (active); for `CCCCN1CC(COc2ccccc2)Oc2cccc(F)c2S1(=O)=O` (centres undefined), -2.92%.
For the molecule `Cc1c(Br)c([N+](=O)[O-])nn1C(C)C(=O)Nc1nccs1` (centres undefined), the inhibition was 0.22%.
For `CCOC(=O)Cn1c(=O)n(Cc2ccc(OC)cc2)c(=O)c2cccnc21` the value was 99.3% (active); for `CC(C)(C)n1nc(Cc2cccc3ccccc23)c(C#N)c1N`, -0.08%; for `COc1cc(OC)cc(-c2c(-c3ccc(F)cc3)c3cc(-c4ccc5cc[nH]c5c4)ccc3n2C)c1`, 26.4%.
Take `O=C(CSCc1ccccc1Cl)NNC(=O)c1ccccc1`: the inhibition is -0.9%.
In the case of `OC[C@@H]1CN(Cc2ccc3c(c2)OCO3)C[C@H](n2cnc3c(NCc4ccco4)ncnc32)O1`, the inhibition was 0.71%.
For `CCc1ccc(C(=O)NC(=S)Nc2ccccc2N2CCOCC2)cc1` the value was 0.12%; for `COc1ccc(CC(N)c2csc(NC(=O)Nc3ccc(C(C)C)cc3)n2)cc1` (centres undefined), -1.36%.
As for `CCN(CCn1cccn1)Cc1nc(-c2ccc(C(=O)OC)cc2)no1`, the inhibition was 0.65%.
Turning to `CCCCc1cc(=O)oc2c(C)c(OCC(=O)N3CCC(C(N)=O)CC3)ccc12`, the inhibition was 13.9%.
Take `Cc1cccn2c(=O)c3cc(C(=O)NCCN4CCOCC4)c(=N)n(Cc4cccnc4)c3nc12`: the inhibition was 131% (active).
For `COC(=O)c1cc(CNC(=O)CC(C)c2ccccc2)ccc1OC` (centres undefined) the value was -0.38%; for `Cc1nc2nc(SCC(=O)Nc3cccc(F)c3)[nH]c2cc1Br`, -2.16%; for `COc1ccc(CNC(=O)c2ccc3oc(C(C)C)nc3c2)cc1`, 0.16%.
Regarding `CN(C)CCCN(Cc1cc2cc3c(cc2[nH]c1=O)OCCO3)C(=O)NC1CCCCC1`, the inhibition was 26.5%.
In the case of `CCOCCCNC(=O)C(NC(=O)CNC(=O)c1ccccc1)c1ccc(OC)cc1` (centres undefined), the inhibition is -0.07%.
With `N#Cc1cccc(NC(=O)CCC2CCCC2)c1`, the inhibition is -3.71%.
For `CCc1nn(CCCC(=O)NCc2ccc(C)cc2)c(=O)c2cc3occc3n12`, the inhibition is -0.41%.
Take `CN(CC(=O)Nc1ccc(F)cc1)CC(=O)N1CCCCC1`: the inhibition is -1.7%.
With `Cc1oc(-c2ccccc2F)nc1CS(=O)(=O)CC(=O)NCCCN(C)C1CCCCC1`, the inhibition was -2.64%.
In the case of `CCN1CC=C2C(C#N)=C(N)C(C#N)(C#N)[C@H](c3ccoc3)[C@H]2C1`, the inhibition was 28% (active).
`COc1ccc2c(c1)CC[C@@H]1[C@@H]2CC[C@]2(C)C(=O)CC[C@@H]12`: the inhibition was 0.88%.

The record behind these values is PubChem BioAssay AID588726 (The Scripps Research Institute Molecular Screening Center, 2011).
